# Data published in the supplement of paper PMC8728848.
# The entries come from a sample that favours the strongest signals as a whole.
# Assays:
# Experiment in all cases: glycan array binding signal (z-score within array); higher = stronger binding
# Conditions in all cases: glycan notation: IUPAC condensed, linker removed
# Fuc(a1-2)Gal = target: Fuc(a1-2)Gal
# Outline: (§1)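 The binding signal is a Z-score computed within each array and averaged over linkers. Arrays of the same protein sequence at different concentrations or buffers were also averaged together. Data originate from 3228 arrays in the Consortium for Functional Glycomics database, kept only where the protein sequence was available.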
# [1] = target: Fuc(a1-2)Gal(b1-3)GalNAc(a1-3)[Fuc(a1-2)]Gal(b1-4)GlcNAc
# Outline: as §1
# [2] = target: Fuc(a1-2)Gal(b1-3)GlcNAc(b1-3)[Neu5Ac(a2-6)Gal(b1-4)GlcNAc(b1-6)]Gal(b1-4)Glc
# Outline: as §1
# [3] = target: Fuc(a1-2)Gal(b1-4)GlcNAc(b1-2)Man(a1-3)[Fuc(a1-2)Gal(b1-4)GlcNAc(b1-2)Man(a1-6)]Man(b1-4)GlcNAc(b1-4)GlcNAc
# Outline: as §1
# [4] = target: Fuc(a1-2)Gal(b1-4)GlcNAc(b1-3)[Fuc(a1-3)[Gal(b1-4)]GlcNAc(b1-6)]Gal(b1-4)Glc
# Outline: as §1
# [5] = target: Fuc(a1-2)Gal(b1-4)GlcNAc(b1-6)GalNAc
# Outline: as §1
# [6] = target: Fuc(a1-2)[Gal(a1-3)]Gal(b1-4)GlcNAc(b1-6)GalNAc
# Outline: as §1
# [7] = target: Fuc(a1-2)[GalNAc(a1-3)]Gal(b1-3)GalNAc(b1-3)Gal(a1-4)Gal(b1-4)Glc
# Outline: as §1
# [8] = target: Fuc(a1-2)[GalNAc(a1-3)]Gal(b1-3)GlcNAc(b1-2)Man(a1-3)[Fuc(a1-2)[GalNAc(a1-3)]Gal(b1-3)GlcNAc(b1-2)Man(a1-6)]Man(b1-4)GlcNAc(b1-4)[Fuc(a1-6)]GlcNAc
# Outline: as §1
# [9] = target: Fuc(a1-2)[GalNAc(a1-3)]Gal(b1-4)GlcNAc(b1-2)Man
# Outline: as §1
# [10] = target: Fuc(a1-3)[Gal(b1-4)]GlcNAc(b1-3)Gal(b1-4)[Fuc(a1-3)]GlcNAc
# Outline: as §1
# [11] = target: Fuc(a1-3)[Gal(b1-4)]GlcNAc(b1-3)GalNAc
# Outline: as §1
# [12] = target: Fuc(a1-3)[Gal(b1-4)]GlcNAc(b1-6)[Gal(b1-3)GlcNAc(b1-3)]Gal(b1-4)Glc
# Outline: as §1
# [13] = target: Gal(a1-3)Gal(b1-3)GlcNAc(b1-6)GalNAc
# Outline: as §1
# [14] = target: Gal(a1-3)[Gal(a1-4)]Gal(b1-4)GlcNAc
# Outline: as §1
# Gal(a1-6)Glc = target: Gal(a1-6)Glc
# Outline: as §1
# Gal(b1-3)GalNAc(b1-3)Gal = target: Gal(b1-3)GalNAc(b1-3)Gal
# Outline: as §1
# [15] = target: Gal(b1-3)GlcNAc(b1-2)Man(a1-3)[Gal(b1-3)GlcNAc(b1-2)Man(a1-6)]Man(b1-4)GlcNAc(b1-4)[Fuc(a1-6)]GlcNAc
# Outline: as §1
# [16] = target: Gal(b1-3)GlcNAc(b1-3)Gal(b1-4)GlcNAc(b1-6)[Gal(b1-3)GlcNAc(b1-3)]Gal(b1-4)Glc
# Outline: as §1
# Gal(b1-4)GlcNAc = target: Gal(b1-4)GlcNAc
# Outline: as §1
# [17] = target: Gal(b1-4)GlcNAc(a1-6)Gal(b1-4)GlcNAc
# Outline: as §1
# [18] = target: Gal(b1-4)GlcNAc(b1-2)Man(a1-3)[GlcNAc(b1-2)Man(a1-6)]Man(b1-4)GlcNAc(b1-4)GlcNAc
# Outline: as §1
# [19] = target: Gal(b1-4)GlcNAc(b1-3)[Fuc(a1-3)GlcNAc(b1-6)]Gal(b1-4)Glc
# Outline: as §1
# [20] = target: Gal(b1-4)GlcNAc(b1-6)Gal(b1-4)GlcNAc
# Outline: as §1
# [21] = target: Gal3S(b1-4)[Fuc(a1-3)]Glc6S
# Outline: as §1
# [22] = target: Gal3S(b1-4)[Fuc(a1-3)]GlcNAc
# Outline: as §1
# Gal6P(b1-4)GlcNAc = target: Gal6P(b1-4)GlcNAc
# Outline: as §1
# Gal6S(b1-3)GlcNAc = target: Gal6S(b1-3)GlcNAc
# Outline: as §1
# Gal6S(b1-4)Glc6S = target: Gal6S(b1-4)Glc6S
# Outline: as §1
# [23] = target: GalNAc(a1-3)GalNAc(b1-3)Gal(a1-4)Gal(b1-4)Glc
# Outline: as §1
# GalNAc(b1-4)GlcNAc = target: GalNAc(b1-4)GlcNAc
# Outline: as §1
# [24] = target: GalNAc(b1-4)GlcNAc(b1-2)Man(a1-3)[GalNAc(b1-4)GlcNAc(b1-2)Man(a1-6)]Man(b1-4)GlcNAc(b1-4)GlcNAc
# Outline: as §1
# GalNAc3S(b1-4)GlcNAc3S = target: GalNAc3S(b1-4)GlcNAc3S
# Outline: as §1
# Glc(b1-4)Glc = target: Glc(b1-4)Glc
# Outline: as §1
# [25] = target: GlcNAc(b1-2)Man(a1-3)[GlcNAc(b1-4)][GlcNAc(b1-2)Man(a1-6)]Man(b1-4)GlcNAc(b1-4)GlcNAc
# Outline: as §1
# [26] = target: GlcNAc(b1-2)[GlcNAc(b1-6)]Man(a1-6)[GlcNAc(b1-4)][GlcNAc(b1-2)Man(a1-3)]Man(b1-4)GlcNAc(b1-4)GlcNAc
# Outline: as §1
# [27] = target: GlcNAc(b1-3)Gal(b1-4)GlcNAc(b1-3)Gal(b1-4)GlcNAc(b1-2)[GlcNAc(b1-3)Gal(b1-4)GlcNAc(b1-3)Gal(b1-4)GlcNAc(b1-6)]Man(a1-6)[GlcNAc(b1-3)Gal(b1-4)GlcNAc(b1-3)Gal(b1-4)GlcNAc(b1-2)Man(a1-3)]Man(b1-4)GlcNAc(b1-4)[Fuc(a1-6)]GlcNAc
# Outline: as §1
# [28] = target: GlcNAc(b1-3)Gal(b1-4)GlcNAc(b1-3)Gal(b1-4)GlcNAc(b1-3)GalNAc
# Outline: as §1
# GlcNAc(b1-6)GalNAc = target: GlcNAc(b1-6)GalNAc
# Outline: as §1
# Kdn(a2-3)Gal(b1-4)Glc = target: Kdn(a2-3)Gal(b1-4)Glc
# Outline: as §1
# [29] = target: Man(a1-2)Man(a1-3)[Man(a1-2)Man(a1-6)]Man(a1-6)[Man(a1-2)Man(a1-2)Man(a1-3)]Man(b1-4)GlcNAc(b1-4)GlcNAc
# Outline: as §1
# [30] = target: Man(a1-2)Man(a1-6)[Man(a1-3)]Man(a1-6)[Man(a1-2)Man(a1-2)Man(a1-3)]Man
# Outline: as §1
# [31] = target: Man(a1-3)[Man(a1-6)]Man(a1-6)[Man(a1-3)]Man
# Outline: as §1
# Man(a1-6)Man = target: Man(a1-6)Man
# Outline: as §1
# [32] = target: Neu5Ac(a2-3)Gal(b1-3)GlcNAc(b1-2)Man(a1-3)[Neu5Ac(a2-3)Gal(b1-3)GlcNAc(b1-2)Man(a1-6)]Man(b1-4)GlcNAc(b1-4)GlcNAc
# Outline: as §1
# [33] = target: Neu5Ac(a2-3)Gal(b1-3)GlcNAc6S
# Outline: as §1
# [34] = target: Neu5Ac(a2-3)Gal(b1-4)GlcNAc(b1-3)Gal(b1-3)GlcNAc
# Outline: as §1
# [35] = target: Neu5Ac(a2-3)Gal(b1-4)GlcNAc6S
# Outline: as §1
# [36] = target: Neu5Ac(a2-6)Gal(b1-4)GlcNAc(b1-2)Man(a1-3)Man(b1-4)GlcNAc(b1-4)GlcNAc
# Outline: as §1
# [37] = target: Neu5Ac(a2-6)Gal(b1-4)GlcNAc(b1-2)Man(a1-3)[Man(a1-6)]Man(b1-4)GlcNAc(b1-4)GlcNAc
# Outline: as §1
# [38] = target: Neu5Ac(a2-6)GlcNAc(b1-4)GlcNAc(b1-4)GlcNAc
# Outline: as §1
# [39] = target: Neu5Ac(a2-8)Neu5Ac(a2-3)Gal(b1-3)GalNAc(b1-4)[Neu5Ac(a2-8)Neu5Ac(a2-3)]Gal(b1-4)Glc
# Outline: as §1
# [40] = target: Neu5Ac(a2-8)Neu5Ac(a2-3)[Gal(b1-3)GalNAc(b1-4)]Gal(b1-4)Glc
# Outline: as §1
# [41] = target: Neu5Gc(a2-3)Gal(b1-4)[Fuc(a1-3)]GlcNAc
# Outline: as §1
binder,measurement,setting,value
"AT1G77380(17) (Arabidopsis thaliana), Q39134 (protein) MVQNHQTVLAVDMPQTGGSKYLDDDGKNKRTGSVWTASAHIITAVIGSGVLSLAWATAQLGWLAGPVVMLLFSAVTYFTSSLLAACYRSGDPISGKRNYTYMDAVRSNLGGVKVTLCGIVQYLNIFGVAIGYTIASAISMMAIKRSNCFHKSGGKDPCHMNSNPYMIAFGLVQILFSQIPDFDQLWWLSILAAVMSFTYSSAGLALGIAQVVVNGKVKGSLTGISIGAVTETQKIWRTFQALGDIAFAYSYSIILIEIQDTVKSPPSEEKTMKKATLVSVSVTTMFYMLCGCMGYAAFGDLSPGNLLTGFGFYNPYWLLDIANAAIVIHLIGAYQVYCQPLFAFIEKQASIQFPDSEFIAKDIKIPIPGFKPLRLNVFRLIWRTVFVIITTVISMLLPFFNDVVGLLGALGFWPLTVYFPVEMYIAQKKIPRWSTRWVCLQVFSLGCLVVSIAAAAGSIAGVLLDLKSYKPFRSEY",glycan array binding signal (z-score),Fuc(a1-2)Gal,2.99
same,glycan array binding signal (z-score),[1],2.89
same,glycan array binding signal (z-score),[2],-0.856
same,glycan array binding signal (z-score),[3],-0.43
same,glycan array binding signal (z-score),[4],2.76
same,glycan array binding signal (z-score),[5],-0.513
same,glycan array binding signal (z-score),[6],-0.886
same,glycan array binding signal (z-score),[7],4.03
same,glycan array binding signal (z-score),[8],-0.716
same,glycan array binding signal (z-score),[9],1.32
same,glycan array binding signal (z-score),[10],-0.28
same,glycan array binding signal (z-score),[11],0.285
same,glycan array binding signal (z-score),[12],2.75
same,glycan array binding signal (z-score),[13],-0.733
same,glycan array binding signal (z-score),[14],3.09
same,glycan array binding signal (z-score),Gal(a1-6)Glc,-0.766
same,glycan array binding signal (z-score),Gal(b1-3)GalNAc(b1-3)Gal,-0.955
same,glycan array binding signal (z-score),[15],3.2
same,glycan array binding signal (z-score),[16],1.9
same,glycan array binding signal (z-score),Gal(b1-4)GlcNAc,-0.639
same,glycan array binding signal (z-score),[17],2.75
same,glycan array binding signal (z-score),[18],-0.757
same,glycan array binding signal (z-score),[19],0.166
same,glycan array binding signal (z-score),[20],-0.725
same,glycan array binding signal (z-score),[21],0.338
same,glycan array binding signal (z-score),[22],-0.327
same,glycan array binding signal (z-score),Gal6P(b1-4)GlcNAc,-0.442
same,glycan array binding signal (z-score),Gal6S(b1-3)GlcNAc,-0.519
same,glycan array binding signal (z-score),Gal6S(b1-4)Glc6S,-0.34
same,glycan array binding signal (z-score),[23],-0.209
same,glycan array binding signal (z-score),GalNAc(b1-4)GlcNAc,2.31
same,glycan array binding signal (z-score),[24],7.58
same,glycan array binding signal (z-score),GalNAc3S(b1-4)GlcNAc3S,-0.031
same,glycan array binding signal (z-score),Glc(b1-4)Glc,0.66
same,glycan array binding signal (z-score),[25],-0.289
same,glycan array binding signal (z-score),[26],-0.522
same,glycan array binding signal (z-score),[27],0.854
same,glycan array binding signal (z-score),[28],-0.766
same,glycan array binding signal (z-score),GlcNAc(b1-6)GalNAc,2.85
same,glycan array binding signal (z-score),Kdn(a2-3)Gal(b1-4)Glc,4.07
same,glycan array binding signal (z-score),[29],3.3
same,glycan array binding signal (z-score),[30],-0.524
same,glycan array binding signal (z-score),[31],-0.782
same,glycan array binding signal (z-score),Man(a1-6)Man,-0.696
same,glycan array binding signal (z-score),[32],-0.809
same,glycan array binding signal (z-score),[33],0.954
same,glycan array binding signal (z-score),[34],-1.04
same,glycan array binding signal (z-score),[35],-0.786
same,glycan array binding signal (z-score),[36],-0.792
same,glycan array binding signal (z-score),[37],-0.896
same,glycan array binding signal (z-score),[38],0.349
same,glycan array binding signal (z-score),[39],-0.862
same,glycan array binding signal (z-score),[40],-0.73
same,glycan array binding signal (z-score),[41],-0.363
